# Targets with the largest changes are over-represented here; the source holds about 21,000 in all.
# Biological target: PKN2_Q16513_118_LQELNAHIVVSDPEDITDCPR (UniProt Q16513)
# Assay: probe-labelled cysteine peptide fold change vs DMSO (competition) (log2 fold change); higher = less target engagement (more negative = stronger competition)
# Conditions: THP-1, incubation time: 4 h
# 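Note: competitive profiling in live THP-1 cells: cysteine peptides tagged with an iodoacetamide desthiobiotin (IA-DTB) probe, intensity after compound treatment relative to DMSO-treated cells.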
# UniProt Q16513, sequence (Q16513 whole entry, looked up): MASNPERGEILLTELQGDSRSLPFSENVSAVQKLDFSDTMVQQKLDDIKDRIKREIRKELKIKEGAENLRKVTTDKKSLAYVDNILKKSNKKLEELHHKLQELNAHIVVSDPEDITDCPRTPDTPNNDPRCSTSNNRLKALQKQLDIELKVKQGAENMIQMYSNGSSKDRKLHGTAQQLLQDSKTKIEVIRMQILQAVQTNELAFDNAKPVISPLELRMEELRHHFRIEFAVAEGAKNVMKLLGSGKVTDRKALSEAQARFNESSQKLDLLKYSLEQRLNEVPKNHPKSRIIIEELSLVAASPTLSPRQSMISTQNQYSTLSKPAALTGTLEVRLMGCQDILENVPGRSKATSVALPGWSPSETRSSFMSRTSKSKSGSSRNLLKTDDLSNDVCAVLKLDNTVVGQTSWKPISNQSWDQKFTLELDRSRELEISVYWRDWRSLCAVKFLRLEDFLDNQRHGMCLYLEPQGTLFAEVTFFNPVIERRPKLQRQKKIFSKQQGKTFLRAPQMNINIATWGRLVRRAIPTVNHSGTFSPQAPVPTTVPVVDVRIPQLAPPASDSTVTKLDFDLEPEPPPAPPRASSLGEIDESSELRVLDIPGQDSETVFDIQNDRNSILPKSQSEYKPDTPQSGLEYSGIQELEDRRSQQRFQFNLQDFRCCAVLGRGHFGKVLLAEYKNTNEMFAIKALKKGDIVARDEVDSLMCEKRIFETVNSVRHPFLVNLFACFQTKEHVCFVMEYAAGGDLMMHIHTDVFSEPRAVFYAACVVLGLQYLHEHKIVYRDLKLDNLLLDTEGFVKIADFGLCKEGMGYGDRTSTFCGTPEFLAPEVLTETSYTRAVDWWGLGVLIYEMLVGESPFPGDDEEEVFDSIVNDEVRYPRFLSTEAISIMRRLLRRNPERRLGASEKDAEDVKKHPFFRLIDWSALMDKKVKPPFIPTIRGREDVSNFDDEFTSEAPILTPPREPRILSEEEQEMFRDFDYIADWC
structure (smiles),measurement,setting,value
Cc1cc(C(=O)N2CCCN(C(=O)CCl)CC2)ccc1-c1ccccc1 [compound 10],probe-labelled cysteine peptide fold change,10 µM,-0.00661
same,probe-labelled cysteine peptide fold change,50 µM,0.269

# From the supplement of paper PMC12067093, “Discovery and optimisation of a covalent ligand for TRIM25 and its application to targeted protein ubiquitination” (Chemical Science, 2025)
